# Measured values from PubChem BioAssay AID880 (National Center for Advancing Translational Sciences (NCATS), 2007).
# The whole screen tested about 230,000 compounds, of which about 1,000 (0.43%) were called active. Shown is part of a subset that was picked to be rich in actives. A number with no mark means an inactive call. The call rests on the fitted dose curve; in most records, active means well fitted inhibition curve with a large enough effect (not every such curve was filed as active); inactive means no such curve, though single readings can be large or run the other way.
# Target: Guanine nucleotide-binding protein G(i) subunit alpha-1 (Homo sapiens) (UniProt P63096)
# Sequence (P63096 whole entry, looked up): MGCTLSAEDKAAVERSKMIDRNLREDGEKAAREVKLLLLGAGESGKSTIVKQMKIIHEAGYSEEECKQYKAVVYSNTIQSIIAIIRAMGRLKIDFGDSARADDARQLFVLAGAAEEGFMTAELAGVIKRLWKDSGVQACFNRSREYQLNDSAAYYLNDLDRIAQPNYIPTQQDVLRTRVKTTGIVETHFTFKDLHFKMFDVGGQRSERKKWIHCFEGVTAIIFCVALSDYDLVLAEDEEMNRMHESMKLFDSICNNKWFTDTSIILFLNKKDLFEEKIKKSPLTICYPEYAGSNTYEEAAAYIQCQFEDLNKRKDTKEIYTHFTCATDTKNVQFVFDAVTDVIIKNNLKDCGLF
# Test: qHTS Assay for Inhibitors of RGS12 GoLoco Motif Activity (Red Fluorophore); further: nearly all actives have a fitted effect of over 30% in size
# Conditions: Gai1:RGS12 GoLoco peptide FP, rhodamine, 10 min; series mostly up to 61.6 µM
# Description: Assay Submitter: Siderovski, David P, University of North Carolina at Chapel Hill
# Screening Center PI: Austin, C.P.
# Screening Center: NIH Chemical Genomics Center [NCGC]
# G-protein-coupled receptors (GPCRs) are major targets for drug discovery. The regulator of G-protein signaling (RGS)-protein family has important roles in GPCR signal transduction. RGS proteins contain a conserved RGS-box, which is often accompanied by other signaling regulatory elements. RGS proteins accelerate the deactivation of G proteins to reduce GPCR signaling; however, some also have an effector function and transmit signals. Combining GPCR agonists with RGS inhibitors should potentiate responses, and could markedly increase the agonist's regional specificity. The diversity of RGS proteins with highly localized and dynamically regulated distributions in brain makes them attractive targets for pharmacotherapy of central nervous system disorders. […] A complex of Gai1 and fluorescently labeled G-alpha-binding peptide (the "GoLoco motif") derived from RGS12 is incubated with library members. Inhibitors of the binding are detected by a decrease in the fluorescence polarization (FP) of the fluorophore. Protein was supplied by Prof. David Siderovski, University of North Carolina at Chapel Hill.
# Assay Buffer: 10 mM Tris-HCl, 150 mM NaCl, 0.1 mM GDP (prepared fresh), and 0.05% NP40 at pH 7.5.
# 15 nM Rhodamine labeled peptide/25 nM protein in columns 1, 2, 5 - 48. Titration of unlabeled peptide control ([H][…][NH2], custom synthesized and HPLC-purified by Tufts University Core Facility) from 20 mM, then 1:2 dilution, 16-point in duplicate, pin-transferred to column 2, rows 1 to 32. Column 1 is neutral.
# Rhodamine-labeled peptide (Rhodamine-[…]-NH2) was custom-synthesized and HPLC-purified by Invitrogen (Carlsbad, CA).
# Four uL of reagents were dispensed to 1536-well Greiner black solid-bottom plates. Compounds and controls (23 nL) were transferred via Kalypsys PinTool. The plates were incubated for 10 min at room temperature, and then read on ViewLux (Perkin-Elmer) High-throughput CCD imager using BODIPY for the rhodamine-labeled decapeptide probe. During dispense, reagent bottles were kept submerged into 4 deg C water bath and all liquid lines were covered with aluminum foil to minimize probe and protein degradation. All screening operations were performed on a Kalypsys robotic system (Kalypsys, Inc., San Diego, CA) containing one RX-130 and two RX-90 anthropomorphic robotic arms.
# On the % scale 0 is the no-effect control and ±100 the full control effect; potency means the concentration at half of the fitted maximal effect.
Compound,Potency,"activity, negative = inhibition"
O=C(O)C1C2CCC(O2)C1C(=O)O (stereo not given),–,inactive
Cc1ccc(S(=O)(=O)O[C@H]2CN3CCC2CC3)cc1,–,-0.505% [at 14.2 µM]
CC(C)(Cc1c[nH]c2ccc(Cl)cc12)NCCOc1ccccc1OCC1CC1,–,inactive
COc1ccccc1N=Nc1c(O)[nH]c(=S)[nH]c1=O,–,inactive
CC(C)(O)/C=C\C(=O)[C@](C)(O)[C@H]1[C@H](O)C[C@]2(C)[C@@H]3CC=C4[C@@H](C=C(O)C(=O)C4(C)C)[C@]3(C)C(=O)C[C@@]12C,–,6.59% [at 14.2 µM]
C[C@@]12CC[C@H](O)C[C@@H]1CC[C@@H]1[C@@H]2CC[C@@]2(C)[C@@H](C3=CC(=O)OC3)[C@H](O)C[C@]12O,–,3.75% [at 14.2 µM]
CCCCN1C2CCC1CC(OC(c1ccc(F)cc1)c1ccc(F)cc1)C2 (stereo not given),–,inactive
CN(C)[C@@H]1C(=O)C(C(N)=O)=C(O)[C@@]2(O)C(=O)C3=C(O)c4c(O)cccc4[C@@](C)(O)C3CC12 (stereo not given in full),–,inactive
CN(C)C1C(=O)C(C(N)=O)=C(O)[C@@]2(O)C(=O)C3=C(O)c4c(O)cccc4[C@@](C)(O)C3C[C@@H]12 (stereo not given in full),–,inactive
CC(=O)c1c(O)c(C)c(O)c(Cc2c(O)c3c(c(C(=O)/C=C\c4ccccc4)c2O)OC(C)(C)C=C3)c1O,–,inactive
NCC[Se][Se]CCN,0.631 µM (active),–
CC(C)(c1ccccc1)c1ccc(O)cc1,–,inactive
CC(=O)O[C@H]1CC[C@@]2(C)[C@@H](CC[C@H]3[C@H]2CC(=O)[C@]2(C)[C@@H]3C[C@@H](N3CC3)[C@H]2C(C)=O)C1,–,4.86% [at 14.2 µM]
CN1[C@@H]2CC[C@H]1CC(OC(=O)c1cc(Cl)cc(Cl)c1)C2 (stereo not given in full),–,inactive
CS(=N)(=O)CC[C@H](N)P(=O)(O)O (stereo not given in full),–,3.42% [at 14.2 µM]
COc1ccccc1N=C1SCCCN1C,3.16 µM (active),–
CC(=O)OC1C2CCC3C1(CC(O)[C@@]1(O)[C@@H](CC(O)C1(C)C)[C@]3(C)O)C[C@@]2(C)O (stereo not given in full),25.1 µM (active),–
CC(C)CCC1(CCN)C(=O)NC(=O)NC1=O,–,2.09% [at 14.2 µM]
CC[C@@](O)(C(=O)O)c1cc2n(c(=O)c1CO)Cc1cc3ccccc3nc1-2,–,-0.459% [at 14.2 µM]
Fc1ccc(C(OCCN2CCN(C/C=C\c3ccccc3)CC2)c2ccc(F)cc2)cc1,–,inactive
CCN(CC)CCn1ncc2c(N)ncnc21,–,8.05% [at 14.2 µM]
CNC(C)[C@@H](O)c1ccccc1 (stereo not given in full),7.94 µM (active),–
Cc1cc(-c2ccc(N)c(C)c2)ccc1N,25.1 µM (active),–
CC(C)CC(C)Nc1ccc(Nc2ccccc2)cc1 (stereo not given),–,inactive
C[N+]12CN3CN(CN(C3)C1)C2,8.91 µM (active),–
C[C@H](Br)C(=O)N[C@H](CO)C(=O)O,–,5.42% [at 14.2 µM]
ClC(Cl)=C(Cl)C(Cl)=C(Cl)Cl,–,inactive
O=C(O)C(=O)Cc1ccc2c(c1)OCO2,–,-7.42% [at 14.2 µM]
OC(CNC1CCCCC1)c1ccccc1 (stereo not given),–,inactive
CO[C@@H]1C[C@@H](C[C@H]2CC[C@H](C)[C@@H]([C@@H](C)C(=O)O)O2)O[C@]2(O[C@](C)([C@H]3CC[C@@](C)(C4OC([C@H]5O[C@@](O)(CO)[C@H](C)C[C@@H]5C)C[C@@H]4C)O3)C[C@H]2C)[C@@H]1C (stereo not given in full),–,inactive
